Inconclusive results are not listed. Values without a mark were called inactive. Calls of active or inactive are those of the source. The call rests on the fitted dose curve; in most records, active means well fitted inhibition curve with a large enough effect; inconclusive means small, poorly fitted or top-dose-only effect; inactive means flat fitted curve, though single readings scatter.
Potency means the concentration at half of the fitted maximal effect.

Chain of Luciferin 4-monooxygenase (Photinus pyralis) (P08659 whole entry, looked up): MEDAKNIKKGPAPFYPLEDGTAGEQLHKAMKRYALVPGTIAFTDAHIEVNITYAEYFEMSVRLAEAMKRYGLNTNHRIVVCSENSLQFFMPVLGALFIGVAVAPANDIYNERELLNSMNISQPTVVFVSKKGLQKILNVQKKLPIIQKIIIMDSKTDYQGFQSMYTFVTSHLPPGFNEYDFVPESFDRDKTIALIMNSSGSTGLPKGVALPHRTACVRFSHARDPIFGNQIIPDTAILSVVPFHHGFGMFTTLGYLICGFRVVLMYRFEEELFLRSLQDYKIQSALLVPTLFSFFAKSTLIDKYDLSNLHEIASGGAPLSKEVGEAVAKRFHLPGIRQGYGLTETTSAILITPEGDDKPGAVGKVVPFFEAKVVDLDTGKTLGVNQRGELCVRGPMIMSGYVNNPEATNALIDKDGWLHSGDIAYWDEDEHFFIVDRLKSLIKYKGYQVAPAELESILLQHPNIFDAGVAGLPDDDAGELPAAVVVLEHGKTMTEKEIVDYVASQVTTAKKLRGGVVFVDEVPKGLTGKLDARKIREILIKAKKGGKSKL

This test addresses Luciferin 4-monooxygenase (Photinus pyralis) (UniProt P08659). Put plainly: Biochemical firefly luciferase enzyme assay for NPC (AID 624030). Further: nearly all actives have a fitted effect of over 70% in size.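 On activity change, negative = inhibition: 0% = DMSO and -100% = full luciferase inhibition by PTC124 control.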 The note with it: purified P. pyralis luciferase, luminescence, 5 min; series mostly up to 58.6 µM; activity change, negative = inhibition: at the top concentration. From the text:
Charcot-Marie-Tooth-Association [CMTA] National Center for Advancing Translational Sciences [NCATS] Charcot-Marie-Tooth (CMT) disease was first characterized by Jean-Martin Charcot and Pierre Marie in France and, independently, by Howard Henry Tooth in England in 1886. CMT is one of the most common inherited neurological diseases, affecting approximately 1 in 2,500 Americans. […] The most prevalent type of CMT is known as CMT1A and caused by a duplication of the PMP22 gene which leads to over-expression of this protein. PMP22 is a glycosylated intrinsic membrane protein accounting for 2-5% of the myelin protein content, and its over-expression results in demyelination and subsequently axonal loss. A pair of cellular transcription-based assays was developed in the S16 rat Schwann cell lines (Hai, M., et al., 2002) stably transfected with orthogonal reporters - firefly luciferase (Fluc) and beta-lactamase (beta-Lac) - whose expression is driven by an intronic regulatory element of the PMP22 gene (Jones, E.A., et al., 2011) to recapitulate endogenous expression of PMP22. A comprehensive library of approved drugs, the NCGC Pharmaceutical Collection (Huang, R., et al., 2011), was screened in the cross-validating platform of the orthogonal reporter assays to identify drug modulators inhibitory towards PMP22 expression. A set of counter-screens was devised to address non-specific activity of the library. An ATP-dependent CellTiter-Glo assay (developed by Promega Corp) was utilized to control cell viability. In addition, biochemical Fluc enzyme assay was performed to assess direct inhibition of the Fluc enzymatic activity. References Hai, M., Muja, N., DeVries, G.H., Quarles, R.H. and Patel, P.I. Comparative analysis of Schwann cell lines as model systems for myelin gene transcription studies. J Neurosci Res, 2002. 69(4): pp 497-508 Huang, R., Southall, N., Wang, Y., Yasgar A., Shinn P., Jadhav, A. , Nguyen, D.-T. and Austin, C.P., The NCGC pharmaceutical collection: a comprehensive resource of clinically approved drugs enabling repurposing and chemical genomics. Sci Transl Med, 2011. 3(80): p. 80ps16.
Compounds were transferred to the plates in 23nl, and one microliter/well luciferase enzyme-buffer solution (10 nM P. pyralis luciferase and 50 mM Tris Acetate final concentrations) was dispensed yielding a final reaction volume of […]. Luciferase luminescence was measured by a ViewLux plate reader within 5 minutes of enzyme-buffer addition. The % activity was determined by normalizing to the average readings of PTC124 (a positive control) relative to DMSO (0% Activity). The concentration-effect curves were then classified based on curve quality (r2), response magnitude and degree of measured activity.
As to `CN(Cc1cnc2nc(N)nc(N)c2n1)c1ccc(C(=O)N[C@@H](CCC(=O)O)C(=O)O)cc1`, the “activity change, negative = inhibition” value was -3.39%.

As to `CC(CCc1ccc(O)cc1)NCCc1ccc(O)c(O)c1` (stereo not given), the “activity change, negative = inhibition” value was 7.42%.

On to `CN(C)C(=O)C(CCN1CCC(O)(c2ccc(Cl)cc2)CC1)(c1ccccc1)c1ccccc1`, for which the “activity change, negative = inhibition” value is -1.49%.

For the compound `CC(COc1ccccc1)N(CCCl)Cc1ccccc1` (stereo not given), the “activity change, negative = inhibition” value is 2.48%.

Consider `COc1ccc2[nH]cc(CCNC(C)=O)c2c1`, for which the “activity change, negative = inhibition” value is -4.56%.

As for `CN(C)c1nc(N(C)C)nc(N(C)C)n1`, the “activity change, negative = inhibition” value was 0.184% [at 24.9 µM].

As to `Nc1ccn([C@H]2CC[C@@H](CO)O2)c(=O)n1`, the “activity change, negative = inhibition” value was 0.0198%.

For `Cn1ccc2cc3c(cc21)CCN3C(=O)Nc1cccnc1`, the Potency is 6.42 µM (active).

`Cc1cc(C(C)(C)C)cc(C)c1CC1=NCCN1`: the “activity change, negative = inhibition” value is 10.4% [at 24.9 µM].

For `CC12CC3CC(C)(C1)CC(N)(C3)C2`, the “activity change, negative = inhibition” value was 0.693%.

Consider `CCOC(=O)Nc1ccc(NCc2ccc(F)cc2)nc1N`, for which the Potency result is “inactive”.

`OCCN(CCO)c1nc(N2CCCCC2)c2nc(N(CCO)CCO)nc(N3CCCCC3)c2n1`: the “activity change, negative = inhibition” value is -0.469%.

As to `CC#C[C@]1(O)CC[C@H]2[C@@H]3CCC4=CC(=O)CCC4=C3[C@@H](c3ccc(N(C)C)cc3)C[C@@]21C`, the “activity change, negative = inhibition” value is -7.14%.

Take `CN(CCOc1ccc(NS(C)(=O)=O)cc1)CCc1ccc(NS(C)(=O)=O)cc1`: the “activity change, negative = inhibition” value is -0.0423%.

Regarding `NC(=O)OCC(COC(N)=O)c1ccccc1`, the “activity change, negative = inhibition” value was 5.06%.

As for `COc1ccccc1OCC(O)CN1CCN(CC(=O)Nc2c(C)cccc2C)CC1` (stereo not given), the “activity change, negative = inhibition” value was 4.75%.

As for `CN1CCC(=C2c3ccccc3C=Cc3ccccc32)CC1`, the “activity change, negative = inhibition” value is 6.24%.

For `CN(C)C(=N)N=C(N)N`, the “activity change, negative = inhibition” value was -0.272% [at 24.9 µM].

`CN(C)CCC=C1c2ccccc2C=Cc2ccccc21`: the “activity change, negative = inhibition” value was 6.82%.

Regarding `CCCNCC(O)COc1ccccc1C(=O)CCc1ccccc1` (stereo not given), the “activity change, negative = inhibition” value was 2.14%.

In the case of `Nc1nnc(-c2cccc(Cl)c2Cl)c(N)n1`, the “activity change, negative = inhibition” value was 15.6%.

On to `Clc1ccc2c(c1)C(N1CCNCC1)=Nc1ccccc1O2`, for which the “activity change, negative = inhibition” value was -0.554%.

With `O=c1c(-c2ccc(O)cc2)coc2cc(O)cc(O)c12`, the Potency was 9.07 µM (active).

For the compound `Cn1c(=O)c2[nH]cnc2n(C)c1=O`, the “activity change, negative = inhibition” value is -0.755%.

As to `COc1ccc2c(c1)c(CC(=O)O)c(C)n2C(=O)c1ccc(Cl)cc1`, the “activity change, negative = inhibition” value was -13.2%.

Regarding `COc1cc2nc(N3CCN(C(=O)c4ccco4)CC3)nc(N)c2cc1OC`, the “activity change, negative = inhibition” value was -10.5%.

Consider `NCCCCCC(=O)O`, for which the “activity change, negative = inhibition” value was -0.0434% [at 24.9 µM].

Consider `C[C@](N)(Cc1ccc(O)c(O)c1)C(=O)O`, for which the “activity change, negative = inhibition” value is -16%.

Take `Nc1nc2c(ncn2COC(CO)CO)c(=O)[nH]1`: the “activity change, negative = inhibition” value is 1.71% [at 24.9 µM].

As to `Clc1ccc(C(c2ccccc2Cl)C(Cl)Cl)cc1` (stereo not given), the “activity change, negative = inhibition” value was -1.08%.

Regarding `O=C1c2c(O)ccc(O)c2C(=O)c2c(NCCNCCO)ccc(NCCNCCO)c21`, the “activity change, negative = inhibition” value is -5.49% [at 24.9 µM].

For `Clc1ccc2nsnc2c1NC1=NCCN1`, the “activity change, negative = inhibition” value was -2.15%.

As to `COc1ccccc1OCCNCC(O)COc1cccc2[nH]c3ccccc3c12` (stereo not given), the “activity change, negative = inhibition” value is 3.15%.

As to `CN1CCN(CCCN2c3ccccc3Sc3ccc(Cl)cc32)CC1`, the “activity change, negative = inhibition” value was 3.67%.

As to `CC1(CN2CCC(n3c(=O)[nH]c4ccccc43)CC2)OCc2ccccc2-n2cccc21` (stereo not given), the “activity change, negative = inhibition” value is -0.322%.

Consider `CS(=O)(=O)CCNCc1ccc(-c2ccc3ncnc(Nc4ccc(OCc5cccc(F)c5)c(Cl)c4)c3c2)o1`, for which the “activity change, negative = inhibition” value was -8%.

With `NC(=O)NO`, the “activity change, negative = inhibition” value is 1.47%.

Regarding `NC12CC3CC(CC(C3)C1)C2`, the “activity change, negative = inhibition” value is 8.47%.

For the compound `CNCCCC12CCC(c3ccccc31)c1ccccc12`, the “activity change, negative = inhibition” value was 11.5%.

As for `NCCc1cnc[nH]1`, the “activity change, negative = inhibition” value was 3.57%.
